In PubChem BioAssay AID538 (PCMD, 2006):
Among all 62,000 compounds or so, about 100 (0.16%) were called active. Many of the other results were omitted from the sample, so actives are more common in it than they were. Values without a mark were called inactive.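 Rule for the calls: active = inhibition above 20% in each of the two 10-compound mixture wells holding the compound; inactive = the rest.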

Target: Complement C1s subcomponent (Homo sapiens) (UniProt P09871)
Assay: human C1s inhibition by compound pools – biochemical, 10-compound mixtures, primary screen (AID 538);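 note: 0% = enzyme wells lacking compound mixture and 100% = no-enzyme blank wells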
Conditions: purified C1s, fluorogenic AMC substrate, pooled mixtures; screened at 5 µM (by protocol)

Sequence of Complement C1s subcomponent (Homo sapiens) (P09871 16-437 limits assumed): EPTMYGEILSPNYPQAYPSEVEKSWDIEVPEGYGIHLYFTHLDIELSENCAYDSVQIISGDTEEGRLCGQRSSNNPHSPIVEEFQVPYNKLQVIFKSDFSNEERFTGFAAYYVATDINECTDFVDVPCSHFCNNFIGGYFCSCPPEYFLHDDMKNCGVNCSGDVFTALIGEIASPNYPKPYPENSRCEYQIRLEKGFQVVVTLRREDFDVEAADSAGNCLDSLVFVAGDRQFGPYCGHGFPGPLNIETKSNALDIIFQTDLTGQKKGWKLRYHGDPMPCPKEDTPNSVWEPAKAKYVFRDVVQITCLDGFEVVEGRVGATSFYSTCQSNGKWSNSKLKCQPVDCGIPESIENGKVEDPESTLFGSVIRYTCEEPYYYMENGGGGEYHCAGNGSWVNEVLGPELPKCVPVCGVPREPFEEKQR
Sequence of Complement C1s subcomponent (Homo sapiens) (P09871 438-688 limits assumed): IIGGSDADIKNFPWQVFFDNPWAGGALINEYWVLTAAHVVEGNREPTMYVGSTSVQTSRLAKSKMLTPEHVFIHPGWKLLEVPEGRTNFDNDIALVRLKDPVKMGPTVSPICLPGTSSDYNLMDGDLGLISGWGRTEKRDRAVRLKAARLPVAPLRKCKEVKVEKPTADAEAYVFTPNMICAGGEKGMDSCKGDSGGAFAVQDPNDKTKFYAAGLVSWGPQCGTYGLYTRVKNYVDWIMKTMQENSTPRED

Structure (SMILES)	mean inhibition % of two 10-compound mixtures (stronger effect = higher value)
O=C(NCc1ccco1)c1sc2cccc(F)c2c1Cl	3.97%
CCCS(=O)(=O)N1CCC(C(=O)NCCCN(C)Cc2ccccc2)CC1	2.46%
CCC(C)(C)NC(=O)C(c1cccn1C)N(Cc1ccc(C)cc1)C(=O)Cn1nnc2ccccc21 (stereo not drawn)	-0.485%
CC(C)OC(=O)c1cc(NC(=O)C2C3CCC(O3)C2C(=O)O)cc(C(=O)OC(C)C)c1 (stereo not drawn)	-14.5%
Cn1nc(-c2ccc(Cl)cc2)c2cc(C(=O)NCc3ccco3)sc21	10.9%
O=C(CN1CCN(c2ccccn2)CC1)NCc1cccs1	-12.2%
O=C(c1cccc(S(=O)(=O)N2CCOCC2)c1)N1CCOCC1	13.9%
Cc1ccc(C(=O)N2CCCCCC2)cc1Br	48.4%
COc1ccc(S(=O)(=O)N(C)CC(=O)Nc2ccc3c(c2)OCCO3)cc1OC	3.88%
Cn1c(/C(C#N)=C2/CCCCCN2)nc2ccccc21	-6.22%
COCCNC(=O)C(c1ccc(C)o1)N(Cc1ccccc1)C(=O)Cn1nnc2ccccc21 (stereo not drawn)	-0.43%
CCCC(=O)Nc1ccc(C(=O)NCCCn2ccnc2)cc1	14.7%
C#CC(C)(C)NC(=O)CSc1nc2c(c(=O)n(C)c(=O)n2C)n1CCCC	1.95%
COc1ccc(-c2nnc(SCC(=O)NC3CCCCC3)o2)cc1OC	-3.36%
O=C(O)c1cc(S(=O)(=O)N2CCCCCC2)c(Cl)cc1Cl	-41%
CC(=O)N1CCN(c2cccc(C)c2C)CC1	6.81%
CCCCc1nc2ccccc2c(=O)n1NC(=O)c1c(O)c2cccc3c2n(c1=O)CC3	4.25%
CC(=O)N(Cc1cccs1)C1CCOC(C)(C)C1 (stereo not drawn)	4.59%
CCN=C1SC(CC(=O)Nc2ccc(C)cc2)C(=O)N1CC (stereo not drawn)	-15%
CCOC(=O)c1nnn(-c2nc(OC)nc(N(C)C)n2)c1-c1ccccc1	-30.1%
COc1ccccc1N(C(=O)Cn1nnc2ccccc21)C(C(=O)NCc1ccco1)c1ccc(C)o1 (stereo not drawn)	8.72%
CCCCSc1nnc(-c2ccc(NC(=O)CC)cc2)n1C	10.2%

Structure (SMILES)	mean inhibition % of two 10-compound mixtures (stronger effect = higher value)
CC1CN(Cc2nc3c(c(=O)n(C)c(=O)n3C)n2Cc2cccc(Cl)c2)CC(C)O1 (stereo not drawn)	-18.5%
O=C1CC(c2cccc(Br)c2)C2=C(CCCC2=O)N1 (stereo not drawn)	17.2%
COc1ccc(S(=O)(=O)Nc2ccc(S(=O)(=O)N3CCCCC3)cc2)cc1OC	-2.79%
CC(C)c1cc(C(=O)O)on1	-17.9%
Cc1c(C(=O)Nc2ccccc2Cl)oc2ccc(S(=O)(=O)N3CCC4(CC3)OCCO4)cc12	-4.62%
CCCn1c(SCC(=O)c2ccc3c(c2)OCCO3)nnc1C(C)C	-7.42%
COc1ccc(-n2c(SCC(=O)Nc3ccc4c(c3)OCO4)nnc2C(C)N2CCCCC2)cc1 (stereo not drawn)	-12.3%
Nc1nc(SCCOc2ccccc2)n[nH]1	2.17%
CCc1cc(Br)ccc1NC(=O)C1CCCO1 (stereo not drawn)	4.52%
CCCc1cc(=O)[nH]c(SCc2ccc(C#N)cc2)n1	-9.73%
Cc1ccc(S(=O)(=O)NCC(=O)OCC(=O)N2CCc3ccccc32)cc1	5.33%
CC(C)c1ccc(OCC(O)Cn2cnc3ccccc32)cc1 (stereo not drawn)	-21.9%
CC(C)CCNC(=O)C(C)N(C(=O)Cn1nnc(-c2ccc(F)cc2)n1)C1CCCC1 (stereo not drawn)	-3.08%
COCc1nc2ccccc2n1Cc1ccccc1Br	-10.1%
Cc1cccc(OCC(O)Cn2c(=N)n(CCN3CCOCC3)c3ccccc32)c1 (stereo not drawn)	3.52%
CCCCN(C)C(=O)c1ccc2c(c1)N(CC)C(=O)c1ccccc1S2(=O)=O	5.62%
Cn1c(SCC(=O)N2CCOCC2)nnc1-c1ccc(NC(=O)c2ccccc2F)cc1	3.6%
CC1(C)CC(=O)C=C(NCc2ccncc2)C1	-4.76%
O=S(=O)(CCc1nc2ccccc2o1)c1ccc(Cl)cc1	1.62%
Cc1c(C(=O)NCC2CCCO2)sc2nc(-c3ccccc3)cn12 (stereo not drawn)	0.595%
O=C(Cn1cnc2c(cnn2-c2ccccc2)c1=O)NCc1ccccc1	4.69%
O=S(=O)(NCc1ccccn1)c1ccc(Br)s1	-20.3%

Structure (SMILES)	mean inhibition % of two 10-compound mixtures (stronger effect = higher value)
O=C(Nc1ccc(Cl)cn1)Nc1cccs1	7.83%
CCNc1nc(SCCOc2ccccc2)nc(N(C)C)n1	3.09%
CC(C)Nc1nc(N(c2ccccc2)c2ccccc2)nc(-n2ccnc2)n1	9.18%
COc1ccc(N2C(=O)CN=C2Nc2cccc(C)c2C)cc1OC	13.9%
COC(=O)c1ccc(Oc2nc(NC(C)C)nc(SC)n2)cc1	-1.35%
CC(=O)Oc1cccc(N2C(=O)CC(Nc3ccc(N4CCOCC4)cc3)C2=O)c1 (stereo not drawn)	6.64%
CC1OC2C(OC1C)N(S(C)(=O)=O)CCN2S(C)(=O)=O (stereo not drawn)	6.29%
O=C(NCC12CC3CC(C1)CC(CNC(=O)N1CCCC1)(C3)C2)N1CCCC1	13.6%
COC(=O)C(C)n1cnc2c(nnn2-c2cccc(Cl)c2)c1=O (stereo not drawn)	-40.6%
CCOc1ccc(-c2nnn(CC(=O)N3CCN(c4ccc(F)cc4)CC3)n2)cc1OCC	-19.4%
Cc1ccc(C)c(N2CCN(C(=O)CCc3nc4ccccc4[nH]3)CC2)c1	1.21%
C=CCn1c(SCC(=O)NC23CC4CC(CC(C4)C2)C3)nc(O)cc1=O	-25.2%
O=C(CSc1nc2cc3c(cc2c(=O)n1CCC1=CCCCC1)OCO3)NCc1ccco1	2.65%
COc1ccc(C)cc1-n1nnnc1SCC(=O)c1cc(C)n(Cc2ccco2)c1C	11.7%
Cc1ccnc(N2C(=O)c3ccccc3C2Nc2ccc3c(c2)OCCO3)c1 (stereo not drawn)	-33.6%
Cc1cc(N2C(=O)C(=O)/C(=C(/O)c3ccc(Cl)cc3)C2c2cccc(Br)c2)no1 (stereo not drawn)	11.8%
Cc1ccc(NC(=O)N2CCC(C(=O)NCc3ccc(F)cc3)CC2)cc1	26.6%
COc1cccc(C2/C(=C(/O)c3ccc(F)cc3)C(=O)C(=O)N2CCN(C)C)c1 (stereo not drawn)	2.55%
Cc1nn(-c2ccccc2)c2[nH]c(C(F)(F)F)cc(=O)c12	1.25%
CCOC(=O)COc1ccc(Cl)cc1C1NC(=O)NC(C)=C1C(C)=O (stereo not drawn)	-13%
O=S(=O)(/C=C/c1ccccc1)NCCc1ccccn1	-2.77%
Cc1cc(C)c(C#N)c(SCc2ccccc2C(=O)O)n1	-0.765%

Structure (SMILES)	mean inhibition % of two 10-compound mixtures (stronger effect = higher value)
COc1ccc(C(=O)Nc2c(N)nc(SCC(=O)N3CCC(C)CC3)[nH]c2=O)cc1OC	-31.6%
Cc1nnc(NC(=O)CCC(=O)N2CCC(C)CC2)s1	4.7%
O=C(C1=C(O)C(=O)N(Cc2ccccc2)C1c1cccnc1)c1ccco1 (stereo not drawn)	3.85%
Cc1ccc(S(=O)(=O)n2nc(OC(=O)C(C)(C)C)cc2N)cc1	-80.6%
O=C(CCS(=O)(=O)c1cccc2nonc12)NCCc1ccccc1Cl	-46.5%
CCCC1C(c2ccccc2)C(C#N)(C#N)C2(C#N)CC1(N)NC2=O (stereo not drawn)	13.4%
C=CCn1c(SCn2nnc3ccccc3c2=O)nnc1-c1ccc(Cl)cc1	9.21%
Oc1ccc(Cl)cc1/C=N/c1nc2ccccc2[nH]1	5.15%
O=C(O)C1CC(=O)N(Cc2cccnc2)C1 (stereo not drawn)	5.36%
CCOC(=O)C1C(=O)OC2(CCCC2)C1C(=O)OCC (stereo not drawn)	0.585%
Cc1ccc(-c2nc(COC(=O)c3c(C)noc3C)cs2)cc1	3.81%
O=C(O)CCSc1nnc(-c2ccccc2)n1-c1ccccc1	-30.3%
CCn1ncc(C2=NOC(C(=O)Nc3ccccc3C(=O)OC)C2)c1C (stereo not drawn)	1.96%
COc1cc(C(O)c2nc3ccccc3n2C)cc(OC)c1OC (stereo not drawn)	-4.52%
Cc1nc(C)c(C(=O)Nc2ccc(C)c(F)c2)o1	4.8%
CCOc1ccc(Cn2nnc(C(=O)NCc3ccccc3)c2N)cc1	-16.1%
C=C(C)COc1ccc(-c2n[nH]c(C)c2-c2ccccc2OC)c(O)c1	15.7%
Cc1cc(NC(=O)COn2nnc3ccccc32)no1	0.88%
CC(=O)Nc1ccc(S(=O)(=O)N2CCSCC2)cc1	10.8%
CC1CCN(C(=O)Cn2cc(C(=O)c3ccco3)c3ccccc32)CC1	-1.29%
CCCn1c(=O)c2ccccc2n2c(SCC(=O)/C(C#N)=C(\C)N)nnc12	-0.9%
COc1ccc(-c2cc3ccc(OCc4nn[nH]n4)cc3oc2=O)cc1	-281%

Structure (SMILES)	mean inhibition % of two 10-compound mixtures (stronger effect = higher value)
CN1CCN(C(=O)c2ccc(NS(=O)(=O)c3ccccc3)cc2)CC1	9.96%
COc1cccc(-c2nnc(NC(=O)c3ccc(S(=O)(=O)N(CC(C)C)CC(C)C)cc3)o2)c1	14%
CCOC(=O)c1cccc(NC(=O)CCc2c(C)nc3ncnn3c2C)c1	2.35%
Cc1ccc(C2CC(=O)NC(SCC(=O)OCc3ccccc3)=C2C#N)o1 (stereo not drawn)	-61.3%
CCOC(=O)CN(C(=O)CN1CCOCC1)c1ccc(Br)cc1	1.94%
COc1nc(OC)nc(N(C)CCO)n1	-12.5%
N#Cc1cccc(CSc2nnc(CCCO)n2-c2ccccc2)c1	-5.26%
CCOC(=O)C1Cn2c(nc3c(c2=O)C(C)(CC)Cc2ccccc2-3)S1 (stereo not drawn)	-5.78%
COc1cccc(OCC(=O)Nc2ccccc2C(N)=O)c1	16.6%
CCOc1ccccc1C1CC(c2ccccc2)Nc2nc(N)nn21 (stereo not drawn)	-0.62%
CCn1c(-c2cc(OC)ccc2OC)csc1=Nc1c(C)n(C)n(-c2ccccc2)c1=O	11.4%
Cc1ccc2c(c1)NCC(C(=O)NC1CCC(C)CC1)O2 (stereo not drawn)	-7.38%
COc1ccc(S(=O)(=O)Nc2c(C)n(C)n(-c3ccccc3)c2=O)cc1	-40.7%
O=S(=O)(NCCOc1cccc2cccnc12)c1ccc(F)cc1	8.29%
Cc1ccc(Cn2nnc3c(=O)n(CC(=O)N4CCCCC4)cnc32)cc1	-35.5%
CC(=O)c1c(C)[nH]c(C(=O)NCCCN2CCCC2)c1C	13.1%
CC(C)(C)C(=O)CCN1C(=O)C2(OCCO2)c2ccccc21	10.6%
COC(=O)c1ccccc1NC(=O)CSc1ccccn1	-21.1%
COc1ccccc1-c1cc(C(=O)NCCCn2ccnc2)no1	9.65%
Cn1c(=O)c2[nH]c(NCC3CCCO3)nc2n(-c2ccccc2)c1=O (stereo not drawn)	64.6% (active)
